Bioassay records from PubChem BioAssay.
In the library only some 7.4% were active in any assay of this set; here they are far more common.
Rab9 prom act – activates the Rab9 promoter | Huh7 Rab9 promoter-luciferase reporter, luminescence, 24 h | Potency, µM (titrated, usually from 9.22 µM), inactives show at the top dose activation, negative = inhibition, usual class: activators | actives 2.8% (n = 320,000); further: % of control where 0% means no effect; nearly all actives have a fitted effect of over 60% in size
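Huh7 cells stably carrying Rab9 promoter–luciferase reporter, plated 1500 cells/well, compound added after 2 h and incubated 24 h at 37 °C; luciferase luminescence then read after 10 min with detection reagent.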
FLuc counter – counter-screen for miR-21 project: firefly luciferase inhibitors or activators | P08659 | purified FLuc, Km substrates, luminescence inhibition | Potency, µM (series often up to 57.5 µM), inactives show top-dose activity change, negative = inhibition, actives largely listed as inhibitors | actives 6.9% (n = 360,000) | AID 588342;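 further: plate controls were vehicle for no effect and reference inhibitor for full effect; nearly all actives have a fitted effect of over 55% in size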
Target sequence (P08659 whole entry, looked up): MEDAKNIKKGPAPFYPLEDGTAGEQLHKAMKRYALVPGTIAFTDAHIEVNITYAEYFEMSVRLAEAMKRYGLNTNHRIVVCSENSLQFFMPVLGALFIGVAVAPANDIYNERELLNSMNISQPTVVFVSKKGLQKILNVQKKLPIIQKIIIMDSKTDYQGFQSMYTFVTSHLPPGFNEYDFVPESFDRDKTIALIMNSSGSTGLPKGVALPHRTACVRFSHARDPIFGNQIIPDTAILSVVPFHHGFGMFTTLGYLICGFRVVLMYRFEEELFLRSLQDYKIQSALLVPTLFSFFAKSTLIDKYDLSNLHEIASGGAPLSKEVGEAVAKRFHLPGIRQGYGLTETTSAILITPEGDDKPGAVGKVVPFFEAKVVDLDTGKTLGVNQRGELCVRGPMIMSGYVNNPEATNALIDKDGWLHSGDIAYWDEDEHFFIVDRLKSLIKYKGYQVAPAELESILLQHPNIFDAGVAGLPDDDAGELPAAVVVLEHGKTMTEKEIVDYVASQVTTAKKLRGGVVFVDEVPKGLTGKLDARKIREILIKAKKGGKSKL
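Biochemical qHTS of compounds, final roughly 60 µM downward over six points, against 10 nM purified firefly luciferase using Km concentrations of substrates (10 uM D-luciferin, 10 uM ATP) in Tris acetate pH 7.5 buffer; luminescence output.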
KinaseGlo FLuc – blocks Kinase-Glo luciferase, a counter-screen artifact | Kinase-Glo luciferase, ATP luminescence, 8 min | Potency, µM (highest dose often 38.3 µM), inactives show at the highest dose activity change, negative = inhibition, most hits filed as inhibitors | actives 0.28% (n = 200,000); further: on the % scale 0 is the no-effect control and ±100 the full control effect; nearly all actives have a fitted effect of over 60% in size
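Luminescence was the read-out, taken after 8-minute incubation at ambient temperature. Luciferase turned over luciferin with 10 uM ATP in imidazole pH 7.2 buffer containing KCl, MgCl2, Tween 20 and BSA.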
SMN2 splice up – increases expression of the SMN2 splice variant; actives 2.8% (n = 210,000); AID 1458; Potency, µM (highest dose often 46.1 µM), for the others: at the highest dose activity change, positive = activation, hits mostly activators; HEK293 SMN2-luciferase splicing reporter, luminescence, 30-36 h; further: % of control where 0% means no effect; nearly all actives have a fitted effect of over 55% in size
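qHTS luciferase splicing reporter: luminescence rises when SMN2 exon 7 is included in transfected HEK293 cells. Compound exposure lasted 30-36 h at 37C, with 4.5 mM final sodium butyrate as control, followed by a ONE-Glo read.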
ELG1 genotox – inducers of genotoxicity in HEK293T ELG1-luciferase cells. AID 504466. actives 1.3% (n = 330,000). Potency, µM (top dose mostly 46 µM), inactives show top-dose activity change, positive = activation, most hits filed as activators. HEK293T ELG1-luciferase reporter, luminescence, 16 h; further: % of control where 0% means no effect; nearly all actives have a fitted effect of over 60% in size
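ELG1-luciferase HEK293T cells, 2,000/well; compound pinned in; 16 hr, 37 °C, 5% CO2; ONE-Glo, 30 min RT; luminescence on CCD imager.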
NPC1 promoter act – activates the NPC1 promoter; Huh7 NPC1 promoter luciferase reporter, 24 h; actives 2.4% (n = 320,000); Potency, µM (titrated, usually from 9.22 µM), inactives show top-dose activation, hits mostly activators; AID 485313; further: % of control where 0% means no effect; nearly all actives have a fitted effect of over 60% in size
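Huh7 reporter cells (NPC1 promoter driving luciferase) are dosed with compound for 24 h at 37 °C, 5% CO2; luciferase detection reagent is then added and luminescence measured after 10 min at ambient temperature.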
* = called active by the depositor; ? = inconclusive; nt = no result given; [ ] = another dose, or the depositor's remark. The call rests on the fitted dose curve; in most records, active means well fitted curve in the direction sought with a large enough effect; inconclusive means small, poorly fitted or top-dose-only effect, or another doubt; inactive means no such curve, though single readings can be large; an effect the other way counts as inactive or inconclusive. Potency means the concentration at half of the fitted maximal effect.

SMILES | Rab9 prom act | FLuc counter | KinaseGlo FLuc | SMN2 splice up | ELG1 genotox | NPC1 promoter act
O=C(NCc1cccc(Cl)c1)c1ccc(NC(=O)N2CC3CCCN3c3ccccc32)cc1 (stereo not given) | nt | -12.0% | nt | nt | nt | nt
S=C(Nc1ccc(Br)cc1)N1CCCC1 | 3.3% | 15.1µM* | -1.6% | 8.91µM* | 12.2% | 15.9%
COc1cccc(C(=O)Nc2ccc3nc4n(c(=O)c3c2)CCCC4)c1 | ? | 16.9µM* | nt | nt | -0.2% | 25.6%
CN(Cc1cn(-c2ccccc2)nc1-c1ccc(Cl)cc1)C(=O)CCC(=O)O | -10.8% | 10.7µM* | 2.6% | 5.7% | 4.0% | 6.7%
Cc1ccc(NC(=O)c2ccccc2Cl)c(Cl)c1 | ? | 19µM* | -3.3% | -3.7% | 19.1% | 27.2%
C=C(C)OC(C)=O | nt | nt | nt | -2.1% | nt | nt
Cc1ccccc1OCC(=O)Nc1cccc(S(=O)(=O)NC2=NCCCCC2)c1 | 1.2% | 16.9µM* | nt | nt | 25.9% | -1.5%
C=CC(=O)N1C(=O)c2ccccc2S1(=O)=O | nt | nt | -0.4% | 11.1% | nt | nt
C/C(=N/NC(=O)c1ccco1)c1ccc(NC(=O)c2ccc(F)cc2)cc1 | ? | ? | -0.7% | 15.8µM* | 13.1% | 28.5%
O=C(NCc1cccnc1)Nc1cccc(Cl)c1 | 15.2% | -2.1% | nt | nt | 7.8% | 11.2%
Cc1cc(O)c(-c2cc(C(=O)NCc3ccc4c(c3)OCO4)[nH]n2)cc1C | 0.7% | -0.2% | -0.4% | -0.9% | 1.0% | 0.3%
Cc1ccc2c(n1)sc1c(=O)n(-c3cccc(C(F)(F)F)c3)nnc12 | nt | -10.9% | nt | nt | nt | nt
Cc1ccc(CSc2nc3ccncc3n2CC(=O)Nc2cc(C)cc(C)c2)cc1 | ? | 1.51µM* | -0.7% | ? | ? | 28.4%
CC(C)c1cccc2nc3c(c(C(C)(C)C)c12)Cn1c-3cccc1=O | nt | nt | -1.2% | -4.7% | nt | nt
CCOC(=O)CCc1c(C)c2cc3c(c(C)c2oc1=O)OCN(CCc1ccccc1OC)C3 | nt | -6.9% | nt | -6.4% | nt | nt
COc1ccc(OC)c(NC(=O)CSc2nnc(NC(=O)c3ccco3)s2)c1 | 11.0% | 26.9µM* | nt | nt | -2.8% | 8.4%
Cc1ccc(CNC(=O)C(=O)NCC(c2ccc3c(c2)OCO3)N2CCOCC2)cc1 (stereo not given) | nt | 2.6% | nt | nt | nt | nt
COc1ccccc1N1CCN(C(=O)/C=C/c2ccco2)CC1 | 18.4% | ? | 1.9% | nt | 12.1% | 3.6%
COc1cccc(OC)c1C(=O)Nc1cccc(-c2ccc3nncn3n2)c1 | -9.6% | -0.7% | 1.2% | 25.7% | 16.6% | -6.8%
COc1ccc(Br)cc1CNC(=O)c1nn(-c2ccc(C)cc2)c(=O)c2c1c1ccccc1n2C | nt | -4.1% | nt | 0.9% | nt | nt
C#CC(C)(C)NS(=O)(=O)c1cc(-c2nnc(Nc3ccc(C)cc3)c3ccccc23)ccc1C | nt | 2.69µM* | nt | 8.7% | nt | nt
C/C(=N\NC(=O)COc1ccc(C)cc1C(C)C)c1ccc(-n2ccnc2)cc1 | 13.7% | 1.9µM* | 0.7% | 9.3% | -1.6% | 5.6%
O=C(Nc1ccc2c3c(cccc13)CC2)c1ccco1 | 16.7% | 16.9µM* | nt | nt | ? | 20.5%
CC(=O)OCOC(=O)CN(CC(=O)OCOC(C)=O)c1ccccc1OCCOc1ccccc1N(CC(=O)OCOC(C)=O)CC(=O)OCOC(C)=O | nt | nt | nt | -13.3% | nt | nt
Cc1cccc(C(=O)Nc2ccc(N3CCN(S(C)(=O)=O)CC3)cc2)c1 | 3.98µM* | ? | -12.6% | ? | 13.8% | 4.47µM*
SMILES | Rab9 prom act | FLuc counter | KinaseGlo FLuc | SMN2 splice up | ELG1 genotox | NPC1 promoter act
CCCc1ccc(S(=O)(=O)N2CCC(c3nnc(-c4cccc(C)c4)o3)CC2)cc1 | nt | -18.6% | nt | -30.0% | nt | nt
CCCOc1ccc(-c2nonc2NC(=O)c2cc(OC)c(OC)c(OC)c2)cc1OCCC | nt | -0.7% | nt | -0.5% | nt | nt
O=[N+]([O-])c1ccccc1COc1ccc(Cl)c2cccnc12 | 0.282µM* | 0.536µM* | nt | nt | 1.64µM* | 0.631µM*
Cc1cccc(C)c1NC(=O)CNC(=O)Cc1c[nH]c2ccccc12 | -3.2% | 6.2% | nt | nt | -1.4% | -2.5%
CCOc1ccc(NC(=O)CN(c2ccc(OC)cc2)S(C)(=O)=O)cc1 | 25.9% | 21.3µM* | -0.2% | -5.6% | 16.4µM* | ?
Cc1c(/C=N\NC(=O)c2ccc(F)cc2)cnn1C | -1.8% | -18.6% | 7.2% | -7.0% | -0.6% | -2.6%
O=C(O)c1ccc(N=Nc2c(O)[nH]c3ccc(Br)cc23)cc1 | ? | 10.7µM* | nt | nt | 18.3µM* | 1.26µM*
Cc1ccc(SCc2nc(-c3ccccc3)no2)cc1 | 20.6% | 0.4%[2.3 µM] | 7.3% | 21.1% | 5.6% | 2.1%
O=C(O)c1ccc(N=Nc2c(O)[nH]c3cc(Cl)ccc23)cc1 | 0.1µM* | 0.849µM* | nt | nt | 9.2µM* | 0.316µM*
COc1ccccc1CNCC(=O)Nc1ccc(N2CCOCC2)cc1 | -14.3% | 0.5% | 1.7% | ? | 1.1% | -4.5%
O=C(NCCn1cc(SCc2ccccc2Cl)c2ccccc21)c1cccs1 | nt | -17.8% | nt | -25.5% | nt | nt
COc1ccc(OC)c(C(=O)Cn2nnc(-c3ccc(N4CCOCC4)cc3)n2)c1 | 0.8% | 9.53µM* | nt | nt | -6.7% | -0.2%
CCN1CCN(CC(=O)N/N=C/c2cc(Br)cs2)CC1 | 1.2% | -0.1% | nt | nt | -0.9% | -5.0%
Cc1ccc(C(=O)Nc2ccc(Cl)cn2)cc1 | ? | 1.35µM* | 3.1% | 7.94µM* | 2.31µM* | 9.3%
Clc1ccc(-c2nnn(Cc3nc4ccccc4s3)n2)cc1 | 15.7% | 19µM* | 1.6% | 14.3% | ? | 7.6%
C(=C\c1nccc2c1[nH]c1ccccc12)/c1ccccc1 | ? | 7.57µM* | nt | nt | -5.3% | ?
COc1ccc(C2=CC(c3ccc(C)cc3)n3nnnc3N2)cc1 (stereo not given) | 2.5% | -11.3% | -6.4% | 1.9% | -7.0% | 8.4%
O=C(O)c1ccccc1NS(=O)(=O)c1ccccc1F | nt | nt | -3.2% | nt | nt | nt
COc1ccccc1NC(=O)c1cc2ccc3cccnc3c2[nH]1 | nt | 2.69µM* | nt | nt | nt | nt
COc1ccc(Cl)cc1/C=C/c1ccc2cccc(O)c2n1 | 3.55µM* | 16.9µM* | nt | nt | ? | 3.98µM*
O=C(Nc1ccccc1Cl)c1ccc(-c2ccccn2)s1 | 1.41µM* | 3.38µM* | nt | nt | ? | 2µM*
